PubChem BioAssay (NCI)
This is part of a sample that, as a whole, favours compounds with a hit. Of some 83,000 tested, about 20% had one in any assay.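 Step 1: grow cells in 96-well plates. Step 2: add test compound at a single concentration. Step 3: incubate 48 h. Step 4: record percent growth.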 Values without a mark were called inactive. Active and inactive are the calls of the source. How the source made its calls: active means growth percent below 10; inactive means the rest.

Legend:
Assay in all cases: NCI-60 one-dose screen, 48 h (100 = growth as untreated, 0 = no growth, -100 = all killed)
Details in all cases: 10 µM unless noted
DU-145 prostate = system: DU-145 prostate
K-562 leukemia = system: K-562 leukemia
MALME-3M melanoma = system: MALME-3M melanoma
MDA-MB-231 breast = system: MDA-MB-231 breast
RXF 393 renal = system: RXF 393 renal
SF-268 CNS = system: SF-268 CNS
SF-295 CNS = system: SF-295 CNS
SF-539 CNS = system: SF-539 CNS
UACC-257 melanoma = system: UACC-257 melanoma
M14 melanoma = system: M14 melanoma
HCT-15 colon = system: HCT-15 colon
HT29 colon = system: HT29 colon
SNB-75 CNS = system: SNB-75 CNS
SNB-19 CNS = system: SNB-19 CNS
U251 CNS = system: U251 CNS
PC-3 prostate = system: PC-3 prostate
SK-MEL-5 melanoma = system: SK-MEL-5 melanoma
UACC-62 melanoma = system: UACC-62 melanoma
LOX IMVI melanoma = system: LOX IMVI melanoma
SK-MEL-28 melanoma = system: SK-MEL-28 melanoma

SMILES	growth (DU-145 prostate)	growth (K-562 leukemia)	growth (MALME-3M melanoma)	growth (MDA-MB-231 breast)	growth (RXF 393 renal)	growth (SF-268 CNS)	growth (SF-295 CNS)	growth (SF-539 CNS)	growth (UACC-257 melanoma)	growth (M14 melanoma)	growth (HCT-15 colon)	growth (HT29 colon)	growth (SNB-75 CNS)	growth (SNB-19 CNS)	growth (U251 CNS)	growth (PC-3 prostate)	growth (SK-MEL-5 melanoma)	growth (UACC-62 melanoma)	growth (LOX IMVI melanoma)	growth (SK-MEL-28 melanoma)
COc1ccc(NC(=O)c2nc(-c3cc(OC)c(OC)c(OC)c3)n(-c3cccc4ccccc34)n2)cc1OC	70.4%	35.4%	52.8%	27%	66.1%	58.6%	52.6%	35%	57.5%	48%	14.5%	30%	24.4%	52.3%	52.4%	39.8%	32.4%	31%	25.2%	55.4%
NCCCNc1nc2ccccc2c2c(=O)c3cccc(Cl)c3sc12	-14.3% (active)	-21.1% (active)	41.6%	-18.3% (active)	29.5%	26.5%	26.8%	66.3%	72.8%	-46.4% (active)	-79.6% (active)	-63.2% (active)	41.7%	49.8%	-51.7% (active)	43.8%	60.3%	51.4%	-90% (active)	53.2%
CN(C)CCNc1nc2ccccc2c2c1c1c(n2Cc2ccccc2)-c2ccccc2C1=O	-100% (active)	-57.9% (active)	-59% (active)	-79.8% (active)	-65.5% (active)	-81.9% (active)	-77.3% (active)	-91.3% (active)	-85.3% (active)	-81.8% (active)	-88.2% (active)	-100% (active)	-96.1% (active)	-86.3% (active)	-95.9% (active)	-88.6% (active)	-100% (active)	-94.1% (active)	-96.2% (active)	-100% (active)
CCOc1c(C#N)nnc2c(C#N)c(NC(=O)c3ccccc3)nn12	109%	98.6%	103%	100%	110%	98.8%	104%	95.3%	97%	99.1%	106%	106%	79.8%	100%	95.6%	100%	99.4%	101%	95.5%	104%
O=C(/C=C/c1c(Cl)nc2sccn12)c1nccs1	112%	84.3%	108%	95.8%	70.7%	84.8%	110%	106%	81%	93.9%	99.3%	97.5%	67.1%	102%	91.6%	91.1%	95.6%	89.7%	89.1%	104%
CSc1n(Cc2ccc3ccccc3c2)c(C)c[n+]1Cc1ccc2ccccc2c1	-12.8% (active)	8.26% (active)	-25.1% (active)	-30.8% (active)	-26.1% (active)	-11.7% (active)	-23.3% (active)	8.44% (active)	-41.5% (active)	-14.3% (active)	24.4%	-11.2% (active)	-32.4% (active)	3.42% (active)	2.53% (active)	0.0083% (active)	-95.8% (active)	-56.2% (active)	-91.5% (active)	-9.19% (active)
COc1ccc(-c2csc(C3=C(O)CN(CCCN4CCCC4=O)C3=N)n2)cc1OC	103%	88.9%	129%	79.6%	78.3%	121%	92%	90.1%	97.2%	122%	94%	114%	106%	93.8%	99%	83.5%	89.2%	103%	93.5%	124%
O=C1CC(N2C(=O)/C(=C/C(Cl)=C\c3ccc([N+](=O)[O-])cc3)SC2=S)C(=O)N1c1ccc(O)cc1 (stereo not given)	0.996% (active)	6.6% (active)	-39% (active)	-10.3% (active)	-70.5% (active)	5.72% (active)	-37.2% (active)	-28.8% (active)	-5.88% (active)	-7.42% (active)	-38.2% (active)	-16.7% (active)	14.9%	-9.69% (active)	-39.5% (active)	5.02% (active)	-39.1% (active)	-63.2% (active)	-83.7% (active)	-34% (active)
